Among the data in PubChem BioAssay AID793 (The Scripps Research Institute Molecular Screening Center, 2007) are inhibition values, retold here.

The whole screen tested about 140,000 compounds, of which about 1,400 (1%) were called active. No stated cut-off is given here; in the data, active means inhibition above about 17%; inactive means the rest. Only a selection was taken, and actives are over-represented in it overall.

The target in the experiment is Neuropeptide Y receptor type 2 (Homo sapiens) (UniProt P49146). As to the kind of experiment: NPY-Y2 receptor antagonists, primary screen, cell-based (AID 793).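 Further: 0% = vehicle with agonist challenge and 100% = reference antagonist with challenge.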 The settings on record: NPY-Y2 expressing cells, antagonist mode; at 2.7 µM; stronger effect = higher value.
Sequence of Neuropeptide Y receptor type 2 (Homo sapiens) (P49146 whole entry, looked up): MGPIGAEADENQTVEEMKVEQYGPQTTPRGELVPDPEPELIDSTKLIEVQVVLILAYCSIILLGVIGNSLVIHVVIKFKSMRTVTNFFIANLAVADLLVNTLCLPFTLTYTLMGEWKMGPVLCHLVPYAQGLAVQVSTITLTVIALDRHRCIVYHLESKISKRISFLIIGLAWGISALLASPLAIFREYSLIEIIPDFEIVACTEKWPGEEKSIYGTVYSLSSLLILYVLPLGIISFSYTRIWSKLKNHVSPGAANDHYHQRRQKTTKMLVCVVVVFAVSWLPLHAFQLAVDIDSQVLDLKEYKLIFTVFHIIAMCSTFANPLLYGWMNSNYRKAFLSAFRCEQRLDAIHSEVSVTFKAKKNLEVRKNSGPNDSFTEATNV
In general, inhibition refers to the change of the read-out against control, counted positive when it falls. Regarding `Nc1nnc(SCC(=O)Nc2ccc3nc(SCC(=O)Nc4ccccc4)sc3c2)s1`, the inhibition was 4.56% (inactive).
As for `N=c1n(CCc2ccccc2)c2ccccc2n1Cc1ccccc1F`, the figure is 23.1% (active).
As for `O=c1c2ccccc2nc2n1C1(CCCCC1)Cc1ccccc1-2`, the inhibition was 21.2% (active).
`Cc1cccc2cc(CN(Cc3ccc4c(c3)OCO4)Cc3nnnn3C3CCCC3)c(=O)[nH]c12`: the inhibition is -0.14% (inactive).
As for `N#Cc1ccc(N2Cc3ccccc3/C2=N/C(=O)Nc2ccc(Cl)cc2)cc1`, the figure is 108% (active); as for `CSCc1ccc(C(=O)Nc2cc(C)cc(C)c2)cc1`, 3.07% (inactive).
`Cc1cc2c(c(=O)n1C)C(C(C)C)C(C#N)=C(N)O2` (configuration not stated): the inhibition is -0.27% (inactive).
Consider `O=C(NCCN1CCOCC1)c1cc(Sc2cccc(Cl)c2)nc2ccccc12`, for which the inhibition is 3.17% (inactive).
As to `CCCn1c(N)c(C(=O)CSc2nnc(-c3cccnc3)n2-c2ccc(C)cc2C)c(=O)[nH]c1=O`, the inhibition was 2.5% (inactive).
Regarding `Cc1cc(C(=O)OCC(=O)Nc2nnc(C(C)C)s2)c2ccccc2n1`, the inhibition is 4.1% (inactive).
On to `CCCc1cc(=O)[nH]c(SCc2cc(=O)oc3c(C)c(C)ccc23)n1`, for which the inhibition was 6.69% (inactive).
The value for `COc1ccc(C(CC(=O)O)NC(=O)Cc2ccccc2)cc1` (configuration not stated) was 0.31% (inactive); that for `CC(C)CNC(=S)NC(=O)c1ccc(Cl)cc1` was 6.88% (inactive); that for `O=C(CN1C(=O)NC2(CCCCC2)C1=O)NCCC1=CCCCC1` was 0.27% (inactive).
The value for `N/C(=N\OC(=O)CCc1ccccc1)c1ccc(Cl)cc1` was 4.22% (inactive).
On to `O=C(/C=C/c1cnc2ccccc2n1)NC1CCCCCC1`, for which the inhibition was 5.1% (inactive).
Turning to `COc1ccc(C(C(=O)NC2CCCCC2)N(C(=O)Cc2c[nH]c3ccccc23)c2ccccc2)cc1OC` (configuration not stated), the inhibition was 0.1% (inactive).
The value for `COc1ccc(-c2noc(COc3ccc(Cl)c(C)c3)n2)cc1` was 18.2% (active); that for `O=C(CNC(=O)C(c1ccccc1)c1ccccc1)N/N=C\c1ccc2c(c1)OCO2` was 9.72% (inactive).
For `CN(C)Cc1ccc(F)cc1Sc1cc(Cl)ccc1Cl`, the inhibition was 20.2% (active).
As for `NC(=O)CC[C@@H]1NC(=O)[C@@H]2CCCN2C(=O)c2cc([N+](=O)[O-])cc(F)c2NCCC[C@@H](C(N)=O)NC1=O`, the figure is -1.38% (inactive); as for `COc1ccc(CCNC(=O)CSc2nnc(-c3cccc(F)c3)o2)cc1OC`, -1.35% (inactive).
The value for `COCCNC(=O)c1onc(CSc2cccc(C)c2)c1C(=O)O` was 5.73% (inactive); that for `Cn1c(=N)n(CC(O)c2ccccc2)c2ccccc21` (configuration not stated) was 6.24% (inactive).
For `c1ccc(-c2oc3ncnc(N4CCOCC4)c3c2-c2ccccc2)cc1`, the inhibition is 4.38% (inactive).
On to `O=C(Oc1ccccc1)Oc1ccc2c(c1)oc(=O)c1ccccc12`, for which the inhibition is 23.1% (active).
The value for `Cc1cc(C)nc(-n2ncc3c2CC(c2ccc(C(C)C)cc2)CC3=O)n1` (configuration not stated) was 24.9% (active).
As for `Cc1ccc(NC(=O)NC(=O)CSc2nnc(-c3ccc(OC(F)F)cc3)n2N)c(C)c1`, the figure is 0.74% (inactive).
Turning to `CC(C)n1c(C(O)c2ccccc2)nc2ccccc21` (configuration not stated), the inhibition was 1.4% (inactive).
In the case of `Nc1nonc1-c1nc2ccccc2n1Cc1ccc(F)cc1`, the inhibition was 18.1% (active).
As for `COc1ccccc1N1CCN(CC(=O)NC(=O)NCc2ccco2)CC1`, the figure is 2.56% (inactive); as for `CCOC12CC(C)(C)CC(C)(CC3=C1C(=O)CC(C)(C)C3)C2` (configuration not stated), 3.39% (inactive).
On to `COc1ccc(CCn2nnnc2C(c2ccccc2)N2CCN(C)CC2)cc1OC` (configuration not stated), for which the inhibition was 5.97% (inactive).
As for `Cc1cccc(C)c1NC(=O)C(c1ccccc1)N1CC(=O)Nc2ccccc21` (configuration not stated), the inhibition was 1.93% (inactive).
On to `O=C(C(=O)N1CCc2ccccc2C1)N1CCc2ccccc2C1`, for which the inhibition was -0.59% (inactive).
The value for `O=C(NCc1cccnc1)c1cccnc1Sc1ccc(Cl)cc1` was -0.63% (inactive); that for `C/C(=N\Nc1ncc(Cl)cc1Cl)c1ccc(S(=O)(=O)NCc2ccco2)cc1` was 2.79% (inactive).
As for `CCOn1c(SC(C)C)nc2ccccc2c1=O`, the figure is 7.2% (inactive); as for `CCCCC(O)(CCCC)C(=O)NN(C(=O)CCl)c1ccccc1`, 21.9% (active); as for `Cc1cc(SCC(=O)c2ccccc2)nc(SCC(=O)c2ccccc2)n1`, 13.8% (inactive).
In the case of `CN1CCN(C(=O)Cn2c(C(F)(F)F)nc3ccccc32)CC1`, the inhibition is -1.96% (inactive).
For the molecule `CC(C)[C@@H]1NC(=O)c2cc([N+](=O)[O-])cc(I)c2NCCC[C@@H](C(=O)NC(CC(=O)O)C(N)=O)NC(=O)[C@H](CO)NC1=O` (some centres not stated), the inhibition was 2.25% (inactive).
With `FC(F)Oc1ccccc1NC(=S)Nc1cccc(Cl)c1Cl`, the inhibition is 0.76% (inactive).
Turning to `CCN1CCN(c2c(Cl)cccc2NC(=O)c2ccc(Br)o2)CC1`, the inhibition was 31.1% (active).
Consider `O=C(CSc1nc2ccccc2o1)N1c2ccccc2Sc2ccc(Cl)cc21`, for which the inhibition is 6.15% (inactive).
The value for `OC(COc1ccc2ccccc2c1)CN1CCOCC1` (configuration not stated) was 1.96% (inactive); that for `Cc1cc(C)cc(OCC(=O)Nc2nc3ccc([N+](=O)[O-])cc3s2)c1` was 1.9% (inactive).
As for `O=C(Nc1nnc(SCc2c(Cl)cccc2Cl)s1)C1CCCO1` (configuration not stated), the figure is 22.4% (active).
Consider `COc1ccc(-c2nn(-c3ccccc3)cc2C(=O)Nc2nc(CC(C)=O)ns2)cc1`, for which the inhibition is -0.9% (inactive).
`O=[N+]([O-])c1ccc(N2CCN(c3ccc(O)cc3)CC2)c(Cl)c1`: the inhibition is -2.81% (inactive).
The value for `COc1ccc(N2CCN(Cc3nnc(-c4ccccc4)o3)CC2)cc1` was 3.16% (inactive).
In the case of `O=C(CNC(c1ccccc1)c1ccccc1)Nc1ccc(F)cc1`, the inhibition was 7.16% (inactive).
As for `COc1ccc(C)c(Cn2c(-c3nonc3N)nc3ccccc32)c1`, the figure is 17.5% (active); as for `CC(C)(C)NC(=O)NC(=O)COC(=O)Cn1c(C(F)(F)F)nc2ccccc21`, 6.71% (inactive); as for `Cc1ccccc1N1CCN(CCCOc2ccc3c(C)cc(=O)oc3c2)CC1`, 22.1% (active).
As to `CCCn1c(C(O)c2cc(OC)ccc2OC)nc2ccccc21` (configuration not stated), the inhibition is 4.69% (inactive).
As for `CCCc1[nH]nc2c1C(c1ccc(Br)s1)C(C#N)=C(N)O2` (configuration not stated), the figure is 53.5% (active); as for `O=C(NCc1cccnc1)c1ccc(CS(=O)(=O)c2ccc(Br)cc2)o1`, -0.12% (inactive).
Take `CCCCC1S/C(=N/N=C/c2cccs2)NC1=O` (configuration not stated): the inhibition is 2.47% (inactive).
The value for `COc1ccc(/C=N/NC(=O)c2ccccc2)cc1OS(=O)(=O)c1ccccc1` was 0.26% (inactive); that for `CCCCCNC(=O)c1cccnc1SCC(=O)Nc1ccccc1OC` was 1.23% (inactive); that for `COc1ccc(/C=C/C(=O)NC(=S)NN2CCCCC2c2cccnc2)cc1` (configuration not stated) was 44% (active).
